Source: ChEMBL document CHEMBL3433997, “St. Jude Leishmania screening dataset” (2016)

Assays:
Assay type in all cases: functional
[1] = target: Solute carrier family 2, facilitated glucose transporter member 1 (Homo sapiens) (UniProt P11166); assay: ST_JUDE_LEISH: Cytotoxicity at 2uM final concentration against transgenic Leishmania Mexicana promastigotes LmGLUT1 that are glucose transport deficient and complemented with the human glucose transporter GLUT1. Activity is measured by DNA content using SYBR green in vitro
Solute carrier family 2, facilitated glucose transporter member 1 (Homo sapiens), sequence (P11166 whole entry): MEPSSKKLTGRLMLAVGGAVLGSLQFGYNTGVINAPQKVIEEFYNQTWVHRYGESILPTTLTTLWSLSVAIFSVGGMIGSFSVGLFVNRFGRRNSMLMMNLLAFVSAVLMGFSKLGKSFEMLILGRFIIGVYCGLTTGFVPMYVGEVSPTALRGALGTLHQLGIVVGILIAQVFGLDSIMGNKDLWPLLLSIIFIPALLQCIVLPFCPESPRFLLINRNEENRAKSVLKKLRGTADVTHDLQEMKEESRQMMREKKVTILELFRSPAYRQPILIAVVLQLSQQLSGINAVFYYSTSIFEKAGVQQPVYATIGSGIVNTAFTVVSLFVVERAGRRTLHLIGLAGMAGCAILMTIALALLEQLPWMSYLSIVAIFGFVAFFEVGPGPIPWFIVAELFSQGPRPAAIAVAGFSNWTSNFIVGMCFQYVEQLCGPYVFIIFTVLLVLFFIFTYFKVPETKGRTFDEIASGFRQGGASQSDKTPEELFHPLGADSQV

[2] = target: Hexose transporter 1 (Plasmodium falciparum) (UniProt O97467); assay: ST_JUDE_LEISH: Cytotoxicity at 2uM final concentration against transgenic Leishmania Mexicana promastigotes LmPfHT that are glucose transport deficient and complemented with the Plasmodium falciparum hexose transporter. Activity is measured by DNA content using SYBR green in vitro
[3] = target: Glucose transporter (Leishmania mexicana) (UniProt O61059); assay: ST_JUDE_LEISH: Cytotoxicity at 2uM final concentration against transgenic Leishmania Mexicana promastigotes LmGT2 that are glucose transport deficient and complemented with the L. Mexicana glucose transporter 2. Activity is measured by DNA content using SYBR green in vitro

| Compound | inhibition [1] [%] | inhibition [2] [%] | inhibition [3] [%] |
| --- | --- | --- | --- |
| CC(C)(C)OC(=O)N1CCN(c2ccccc2NC(=O)c2cccc(C(F)(F)F)c2Oc2ccc(F)cc2)CC1 | -1.41 | 0.7 | 0.52 |
| Cc1ccc(Cn2c(N3CCC(C(=O)NCc4ccccn4)CC3)nc3ccccc32)cc1 | 4.09 | 4.68 | 7.97 |
| O=C(Nc1ccccc1)c1nn(CCCN2CCC(N3CCCC3)CC2)cc1-c1ccc(Cl)c(Cl)c1 | 2.06 | 0.39 | 0.89 |
| O=C(NCCCCCN1CCC(c2c[nH]c3ccccc23)CC1)Nc1ccc(Cl)c(Cl)c1 | -1 | -1.05 | 1.89 |
| COc1cc2ccccc2cc1CNCCCCCCNCc1cc2ccccc2cc1OC | 5.18 | 6.05 | 5.15 |
| c1ccc(C2CCC(N3CCC(N4CCCC4)CC3)CC2)cc1 (stereo unspecified) | 0.84 | -0.62 | 1.54 |
| CCc1c(CCNCCCCCNCCc2ccc(OC)c(OC)c2CC)ccc(OC)c1OC | 3.35 | 5.75 | 4.72 |
| CC(C)(C)COC(=O)c1ccc(NC(=O)N[C@@H](Cc2ccc(O)cc2)C(=O)NC2CCN(Cc3ccc(O)cc3)C2)cc1 (stereo partly specified) | -2.22 | -2.38 | -0.79 |
| CCN(c1ccccc1)S(=O)(=O)c1ccc(NC(=O)c2cc(-c3cc(C)ccc3O)n[nH]2)cc1 | -1.82 | 5.38 | -1.84 |
| Cc1sc(CNCCCNc2cc(=O)c3ccccc3[nH]2)c(I)c1C | 3.11 | 2.66 | 1.68 |
| CCCCNCc1ccc(-c2nc(CN(C(=O)Nc3cc([N+](=O)[O-])ccc3F)C3Cc4ccccc4C3)cs2)cc1 | 6.86 | 8.03 | 4.78 |
| CCN(CC)CCCCNc1cc(-c2[nH]c(C(C)(C)C)nc2-c2ccc3cc(OC)ccc3c2)ccn1 | 4.69 | 4.79 | 1.94 |
| Cc1cccc2nc(-c3ccc(-c4ccc(NC(=O)Nc5ccc(Cl)cc5)cc4)s3)[nH]c12 | 1.01 | 1.2 | 0.32 |
| Cc1ccc2c(=NN=Cc3cccc(Cl)c3)cc(C)[nH]c2c1 | 0.92 | 0.93 | 1.04 |
| Clc1ccccc1CCNCC1CCN(CC2CCCCC2)CC1 | 4.24 | 5.3 | 1.76 |
| CCn1c(-c2nonc2N)nc2c(-c3cccc(NC(=O)Nc4cccc(C(F)(F)F)c4)c3)ncc(OCCCN)c21 | 2.47 | 1.37 | 0.62 |
| CCCCNS(=O)(=O)c1ccc(NC(=O)c2cc([N+](=O)[O-])ccc2Cl)cc1 | 2.21 | 0.49 | -1.07 |
| COc1ccc(CNC2Cc3ccccc3C2)cc1-c1ccc(S(=O)(=O)NCc2cccnc2)s1 | 1.92 | 2.48 | 0.3 |
| CC(CN(C)C)C(=O)Nc1ccc(-c2csc(-c3nc4ccccc4[nH]3)c2)cc1 (stereo unspecified) | 0.09 | 3.49 | 3.09 |
| O=C(Nc1cccc(Cl)c1N1CCOCC1)C(Cl)(Cl)Cl | 1.32 | 0.42 | 1.03 |
| COc1cc2ncnc(Nc3ccc(OCc4ccccc4Br)c(OC)c3)c2cc1OC | 1.37 | 0.69 | -0.16 |
| CN1CCN(Cc2cccc(Nc3nccc(Nc4ccc(Oc5ccccc5)cc4)n3)c2)CC1 | 1.89 | 7.05 | 5.8 |
| COCCN(C(=O)Cc1cccs1)C(C(=O)NCc1ccc(OC)cc1)c1ccc(C(C)C)cc1 (stereo unspecified) | 2.96 | -3.02 | -0.76 |
| O=C(Nc1cccc(CN2CCCN(Cc3ccc(O)cc3)CC2)c1)c1ccc(Br)cc1 | 0.51 | 0.85 | 3.89 |

| Compound | inhibition [1] [%] | inhibition [2] [%] | inhibition [3] [%] |
| --- | --- | --- | --- |
| COc1ccc(-c2ccc(NC(=O)c3ccc(C#N)cc3)cc2)cc1CN1CCCN(C)CC1 | 3.03 | 3.17 | -0.21 |
| O=C(Nc1cccc(C(F)(F)F)c1)NC1CCN(c2ccnc3ccccc23)C1 (stereo unspecified) | 1.65 | -0.4 | 6.33 |
| COc1cc(Cc2cnc(N)nc2N)cc(OCCCCNS(=O)(=O)C(F)(F)F)c1OC | 1.9 | 1.69 | 1.88 |
| Cc1ccc(CCOCCCCCNCC(O)c2cc(Cl)c(N)c(Cl)c2)cc1 (stereo unspecified) | 1.04 | -1.13 | 0.95 |
| FC(F)(F)c1ccc2[nH]c(-c3cccc(-c4cccc(CNCCc5ccncc5)c4)c3)nc2c1 | 4.96 | 4.69 | 5.06 |
| O=C(NC1CCN(Cc2ccc(O)cc2)CC1)c1ccc(Cl)c(Cl)c1 | 4.53 | 4.25 | -3.12 |
| CNC(=O)c1ccccc1Nc1cc(Nc2cc(OC)ccn2)ncc1Cl | 5.77 | 7.66 | 6.6 |
| c1ccc(CN2CCC(NCc3ccc(-c4cncc5ccccc45)cc3)CC2)cc1 | 0.33 | -2.18 | 3.84 |
| CCn1c(C=Cc2cc(Br)ccc2O)nc2ccccc2c1=O | -1.02 | 0.39 | 0.51 |
| Cn1cnc(CCNC(=O)c2cccc(-c3ccc(-c4nc5cc(F)ccc5[nH]4)cc3)c2)c1 | 1.27 | 1.88 | 0.3 |
| CCN(CC)CCN(Cc1ccc(-c2ccc(C(F)(F)F)cc2)cc1)C(=O)Cn1c(CCc2cccc(F)c2F)nc(=O)c2cc(F)c(F)cc21 | 9.33 | 7.63 | 9.47 |
| COC(=O)c1ccc(NC(=O)Nc2ccc(Cn3ncc(N4CCCNCC4)c(Cl)c3=O)cc2)cc1 | -0.9 | 0.77 | -0.5 |
| COc1ccc2nccc(CCN3CC(O)C(CNCc4ccc5c(n4)NC(=O)CS5)C3)c2n1 (stereo unspecified) | 3.43 | 3.49 | 4.07 |
| Oc1ccc(CCNc2nc(NCc3cccc(OCc4cccc(F)c4)c3)nc(N3CCNCC3)n2)cc1 | -1.28 | 0.71 | 1.08 |
| CC(C)CCN1CCC(Oc2ccc(NC(=O)c3cccs3)cc2Cl)CC1 | 0.82 | 4.49 | 3.68 |
| Cc1cc(C)cc(-n2c(C)cc(/C=C3\SC(=Nc4ccc(Cl)cc4)NC3=O)c2C)c1 | 5.26 | 7.1 | 1.22 |
| O=C(/C=C/c1ccc(Cl)cc1)NCCCCCN1CCN(C(=O)C=Cc2ccc(Cl)c(Cl)c2)CC1 | 2.44 | 0.82 | -2.29 |
| Cc1cccc2nc(-c3ccc(-c4ccc(CN5CCN(CCO)CC5)cc4)s3)[nH]c12 | 10.6 | 8.8 | 7.69 |
| CCOc1ccc(N(CC)S(=O)(=O)c2cc(Br)cc3c2N(C(=O)C2CC2)CC3)cc1 | 2.96 | 2.04 | 1.74 |
| COc1cccc(C2CCN(CCN3CCC(NC(=O)c4ccc(-c5ccc(Cl)cc5)cc4)CC3)CC2)c1 | -0.82 | 0.69 | 1.81 |
| COc1cc(NC(=O)c2cc3c(C)nn(-c4cccc(C(F)(F)F)c4)c3s2)cc(OC)c1OC | 0.22 | 1.29 | 2.46 |
| OC(CNc1ccnc(Nc2cccc(Cl)c2)n1)c1cccc(C(F)(F)F)c1 (stereo unspecified) | 14.4 | 11.6 | 4.06 |
| O=C(Cn1c(SCc2cccc(F)c2F)cc(=O)c2ccccc21)N(CCCn1ccnc1)Cc1ccc(-c2ccc(C(F)(F)F)cc2)cc1 | 3.11 | 1.44 | 2.6 |
| COc1ccc(-c2cc(C(=O)Nc3ccc4[nH]c(-c5ccccc5)nc4c3)[nH]n2)cc1 | 13.1 | 12 | 14.1 |

| Compound | inhibition [1] [%] | inhibition [2] [%] | inhibition [3] [%] |
| --- | --- | --- | --- |
| CCn1c(Sc2ccc(C#N)c([N+](=O)[O-])c2)nnc1-c1cc(OC)cc(OC)c1 | 1.62 | 0.59 | -0.03 |
| CN(CCCCN)Cc1ccc(-c2ccc(Cl)cc2)cc1 | 21.7 | 19.1 | 10.5 |
| CCc1nc2ccc(C(=O)OC)nc2n1Cc1ccc2oc(-c3ccccc3N)c(Br)c2c1 | 2.91 | 2.33 | 1.6 |
| Cc1nc(N)nc(N)c1-c1cc(Cl)c(N)c(Cl)c1 | -0.04 | -0.43 | -1.52 |
| CC[C@H](C)CNC(=O)c1cncc(-c2ccc(CNC3CCCC3)cc2)c1 | 2.12 | 1.43 | 1.7 |
| Cc1nc(C)c(CC(=O)Nc2cccc(-c3cccc(-c4nc5cc(C(F)(F)F)ccc5[nH]4)c3)c2)s1 | 2.61 | 2.61 | 1.2 |
| CC1(C)N=C(N)N=C(N)C1c1ccc(Cl)c(Cl)c1 (stereo unspecified) | 0.69 | 2.94 | 1.36 |
| Clc1ccc2nnc(-c3c(Cl)cccc3Cl)n2n1 | 6.63 | 4.09 | 2.05 |
| CN(C)CCOc1cc(NC(=O)/C=C/c2cccc3ccccc23)ccc1I | 10.4 | 8.1 | 8.23 |
| CCCCCCCN1CC[C@@H](CCCc2ccnc3ccc(OCCCCN/C(N)=N/O)cc23)[C@@H](CC)C1 | 4.19 | 2.68 | 2.04 |
| CCN(CC)CCOc1ccc(C(O)(C#CC(O)(c2ccc(OCCN(CC)CC)cc2)c2ccc([N+](=O)[O-])cc2)c2ccc([N+](=O)[O-])cc2)cc1 (stereo unspecified) | 61 | 32.7 | 4.31 |
| Cc1cc(O)nc(NC#N)n1 | 2.54 | 3.15 | 2.82 |
| c1cc(CN2CCCCC2)cc(OCCCNc2ccnc3ccccc23)c1 | 18 | 7.87 | 5.12 |
| Cc1cc(F)ccc1Nc1nc(N(C)c2ccccc2)c2cc(OCCN(C)C)ccc2n1 | 7.87 | 6.84 | 2.04 |
| CCOC(=O)c1ccc(-c2c(C(F)(F)F)noc2-c2cc(CC)c(OC)cc2O)o1 | 3.34 | 2.22 | 1.45 |
| FC(F)(F)c1cc(Nc2ncnc3ccc(Br)cc23)ccc1OCc1ccccc1 | 6.39 | 3.97 | 3.84 |
| CCCCC(NCC)c1ccc(OCCOc2ccc(C(CCCC)NCC)cc2)cc1 (stereo unspecified) | 81.2 | 41.5 | 106 |
| O=C(CSc1nc(-c2ccccc2Cl)ns1)Nc1cccc(Cl)c1 | 1.59 | 1.79 | 0.35 |
| CCc1ccc(C(=O)Nc2cccc(CN3CCCN(Cc4ccc(O)cc4)CC3)c2)cc1 | 2.88 | -2.75 | 3.01 |
| Cc1cc(=NN=Cc2ccc(F)cc2)c2ccc(F)cc2[nH]1 | 0.14 | 0.15 | -0.46 |
| CCNc1cc(C(=O)N[C@@H](Cc2ccccc2)[C@H](O)CNCc2ccc3c(c2)OCCO3)cc(N2CCCCS2(=O)=O)c1 | 0.98 | 1.25 | 1.57 |
| CCN(CC)c1ccccc1CNC(=O)c1cc(Cl)c(N)cc1OC | 9.4 | 9.03 | 8.59 |
| C=CCc1cc(Br)ccc1OCCCON1C(N)=NC(N)=NC1(C)C | 19.1 | 27.3 | 17.7 |
| Nc1c2c(nc3ccc(C(=O)Nc4ccccc4)cc13)CCCC2 | 4.09 | 3.96 | 3.87 |
